Results reported in the supplement of paper PMC11219838.
A number with no mark means an inactive call.

Legend:
Settings in all cases: 60 µM; 5 days; temperature: 20 °C
Meloidogyne hapla J2 = test: proportion of mobile M. hapla J2 relative to DMSO control (fraction of DMSO control); higher = more viable, less nematicidal, active = 0.7 or less
Method in brief: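 About 25 M. hapla J2 were added per 96-well well in distilled water, and compound was pinned to 60 µM final (0.6% v/v DMSO). Sealed plates were shaken at 200 rpm for 5 days at 20 °C, then 2 µL 1 M NaOH was added before microscopic mobility scoring. Mobility was divided by the mean of eight DMSO wells on the same plate, and two biological replicates were averaged.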

[1] = system: Caenorhabditis elegans dauer (daf-2(e1370)); test: proportion of mobile C. elegans dauer larvae relative to DMSO control (fraction of DMSO control); higher = more viable, less nematicidal, active = 0.63 or less; extreme values may be limits of the assay
Method in brief: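 The proportion of mobile worms, relative to DMSO wells, was scored by dissection microscope and averaged over two biological replicates. Worms were C. elegans dauers, about 20 per well in liquid NGM in 96-well plates, generated from synchronized larvae on MYOB plates with E. coli OP50 at 25 °C for 48 h. They were treated with compound pinned to 60 µM final (0.6% v/v DMSO) and kept in sealed plates shaken at 200 rpm for 5 days at 20 °C.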

Ditylenchus dipsaci = test: proportion of mobile D. dipsaci (mixed stage) relative to DMSO control (fraction of DMSO control); higher = more viable, less nematicidal, active = 0.86 or less; extreme values may be limits of the assay
Method in brief: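 D. dipsaci were grown on pea plants in Gamborg B-5 agar and extracted through a filter funnel into water, and about 20 worms were added per 96-well well in distilled water. Compound was pinned to 60 µM final (0.6% v/v DMSO), and sealed plates were shaken at 200 rpm for 5 days at 20 °C. After 2 µL 1 M NaOH was added, mobile worms were scored microscopically. Mobility was expressed relative to DMSO controls and averaged over two biological replicates.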

Row | SMILES | proportion of mobile M. hapla J2 (Meloidogyne hapla J2) | proportion of mobile C. elegans dauer larvae [1] | proportion of mobile D. dipsaci (Ditylenchus dipsaci)
1 | CCOC(=O)c1ccc(OCc2nc(-c3cccs3)no2)cc1 | 1.1 | 1 | 1
2 | Clc1ccc(OCc2nc(-c3ccc4c(c3)OCO4)no2)cc1 | 0.932 | 1 | 1
3 | Cc1ccc(-c2noc(COc3ccc(Br)cc3)n2)cc1 | 1 | 1 | 1
4 | Fc1ccc(-c2nc(-c3ccc4c(c3)OCO4)no2)cc1 | 1.02 | 1 | 1
5 | Fc1ccc(-c2noc(-c3ccc(Br)cc3)n2)cc1 | 1.04 | 1 | 1
6 | Cc1cc(NC(=O)CSc2nnc(-c3ccc(Cl)cc3Cl)o2)no1 | 0.833 | 1 | 1
7 | Clc1ccc(-c2nc(C3CCCCC3)no2)cc1 | 1.04 | 1 | 1
8 | O=C(CSc1nnc(-c2ccc(Br)cc2)o1)N1CCCCCC1 | 0.844 | 1 | 1
9 | Brc1ccc(-c2noc(-c3ccc4c(c3)OCO4)n2)cc1 | 1.03 | 1 | 1
10 | Fc1ccc(OCc2nc(-c3ccccc3)no2)cc1 | 1.02 | 1 | 1
11 | COc1ccc(-c2noc(CSc3nc(C)cc(C)n3)n2)cc1 | 0.992 | 1 | 0.833 (active)
12 | Cc1cccc(-c2nc(-c3ccc4c(c3)OCO4)no2)c1 | 1.01 | 1 | 1
13 | COc1ccc(OC(C)c2nc(-c3cccnc3)no2)cc1 (centres undefined) | 0.966 | 1 | 1
